# Measurements as given in the supplement of paper PMC11018630.
# Counter-ions that a name gives are not always drawn. ± gives the standard deviation of the averaged measurements. In all, about 1,100 compounds were measured (“day of extracellular matrix detachment from plate”: median about 16, lowest 2% from about 10 on). The entries come from a sample that favours the lowest values as a whole. Where a SMILES comes first, the peptide text is derived from it. Bridges are numbered along the chain shown (N, C = ends). [ ]: non-standard residue; d: D form. Orn = NCCC[C@H](N)C(=O)O; Mpa = O=C(O)CCS
# Test system: RDEB dermal fibroblasts EB71
# Assay: day of extracellular matrix detachment from plate (days); higher = delayed detachment (less fibrotic matrix)
# Settings: compound concentration: 10 uM
row,SMILES,day of extracellular matrix detachment from plate
1,O=c1sn(-c2cccc3ccccc23)c(=O)n1Cc1ccccc1 [Tideglusib],18.7 ± 4
2,CC1(C)Cc2c(-c3ccccc3)c(-c3ccc(Cl)cc3)c(CC(=O)O)n2C1 [Licofelone],16
3,NC(=O)c1ccc(I)c([N+](=O)[O-])c1 [Iniparib (BSI-201)],12.3 ± 1.1
4,CC(=O)Nc1ccccc1 [Acetanilide],10 ± 1.7
5,CCOc1ccc(NC(C)=O)cc1 [Phenacetin],12
6,CC(=O)Nc1ccc(O)cc1 [Acetaminophen],11
7,C=C1[C@H](CO)[C@@H](O)C[C@@H]1n1cnc2c(=O)[nH]c(N)nc21 [Entecavir Hydrate],12.7 ± 2.9
8,CCOc1nc2cccc(C(=O)OCc3oc(=O)oc3C)c2n1Cc1ccc(-c2ccccc2-c2noc(=O)[nH]2)cc1 [Azilsartan Medoxomil],19 ± 1.7
9,CCCCCC(=O)O[C@]1(C(C)=O)CC[C@H]2[C@@H]3CCC4=CC(=O)CC[C@]4(C)[C@H]3CC[C@@]21C [Hydroxyprogesterone caproate],20
10,C[C@@H]1C[C@H]2[C@@H]3CCC4=CC(=O)C=C[C@]4(C)[C@@]3(Cl)[C@@H](O)C[C@]2(C)[C@@]1(OC(=O)c1ccco1)C(=O)CCl [Mometasone furoate],29.5 ± 7.1
11,C[C@H](Cc1cc2c(c(C(N)=O)c1)N(CCCO)CC2)NCCOc1ccccc1OCC(F)(F)F [Silodosin],11
12,CCCC(=O)OCOC(=O)C1=C(C)NC(C)=C(C(=O)OC)C1c1cccc(Cl)c1Cl (stereo not drawn) [Clevidipine Butyrate],19.3 ± 6.3
13,CC(=O)OCC(=O)[C@H]1CC[C@H]2[C@@H]3CCC4=CC(=O)CC[C@]4(C)[C@H]3CC[C@]12C [Deoxycorticosterone acetate],13
14,C=C1/C(=C\C=C2/CCC[C@]3(C)[C@@H]([C@H](C)CCCC(C)C)CC[C@@H]23)C[C@@H](O)C[C@@H]1O [Alfacalcidol],36
15,CCCCCCCC(=O)N[C@H](CN1CCCC1)[C@H](O)c1ccc2c(c1)OCCO2 [Eliglustat Tartrate],18.3 ± 7.6
16,COc1ccc(-c2ccc3cc(C(=O)O)ccc3c2)cc1C12CC3CC(CC(C3)C1)C2 [Adapalene],16
17,Cc1c(F)cc(C(=O)NC2CC2)cc1-c1ccc(C(=O)NCC(C)(C)C)cn1,16 ± 1.4
18,CCCCCCCCCCCCCCCC(=O)O[C@@H]1[C@@H](O)[C@@H](O)[C@@H]([C@H](NC(=O)[C@@H]2C[C@@H](CCC)CN2C)[C@H](C)Cl)O[C@@H]1SC [Clindamycin palmitate HCl],18
19,Cc1cn([C@H]2O[C@@H](CO)[C@H](O)[C@H]2F)c(=O)[nH]c1=O [Clevudine],15.3 ± 2.3
20,O=C(O)CCCN1CCC(O[C@@H](c2ccc(Cl)cc2)c2ccccn2)CC1 [Bepotastine Besilate],18.7 ± 4
21,CCOc1ccc(C[C@H]2NC(=O)CCSSC[C@@H](C(=O)N3CCC[C@H]3C(=O)N[C@@H](CCCN)C(=O)NCC(N)=O)NC(=O)[C@H](CC(N)=O)NC(=O)[C@H]([C@@H](C)O)NC(=O)[C@H]([C@@H](C)CC)NC2=O)cc1 [Atosiban Acetate] ([Mpa][dY](Et)ITNCP[Orn]G-NH2; disulfide 1-6),19 ± 3

row,SMILES,day of extracellular matrix detachment from plate
1,C=C1c2cccc(O)c2C(=O)C2=C(O)[C@]3(O)C(=O)C(C(N)=O)=C(O)[C@@H](N(C)C)[C@@H]3[C@@H](O)[C@H]12 [Methacycline HCl],17 ± 1.7
2,C[C@H]1C[C@@H]2[C@H](C(=O)C[C@@]3(C)[C@H]2CC[C@]3(O)C(=O)CO)[C@@]2(C)C=CC(=O)C=C12 [Methylprednisone],18.3 ± 4
3,C[C@]12C=CC(=O)C=C1CC[C@@H]1[C@@H]2C(=O)C[C@@]2(C)[C@H]1CC[C@]2(O)C(=O)CO [Prednisone],10.3 ± 1.1
4,C[C@H]1C[C@H]2[C@@H]3CCC4=CC(=O)C=C[C@]4(C)[C@H]3C(=O)C[C@]2(C)[C@@]1(O)C(=O)CO [Meprednisone],18.3 ± 8.1
5,CCOC(=O)C1=C[C@@H](OC(CC)CC)[C@H](NC(C)=O)[C@@H](N)C1 [Oseltamivir Phosphate],20 ± 1.7
6,OC1(c2ccc(Cl)c(C(F)(F)F)c2)CCN(CCCC(c2ccc(F)cc2)c2ccc(F)cc2)CC1 [Penfluridol],25.5 ± 5
7,Cc1nc(C)c(Cl)c(O)c1Cl [Clopidol],18 ± 1.7
8,NC(=O)N1CCC(CC(=O)N2CCC([C@H]3c4ncc(Br)cc4CCc4cc(Cl)cc(Br)c43)CC2)CC1 [Lonafarnib],25
9,CCOC(=O)C1=C(C)NC(C)=C(C(=O)OCC)C1c1ccccc1/C=C/C(=O)OC(C)(C)C [Lacidipine],19.3 ± 6.3
10,CCC(=O)NCC[C@@H]1CCc2ccc3c(c21)CCO3 [Ramelteon],9.67 ± 1.1
11,Cc1ccc(C(=O)c2ccc(CC(=O)O)n2C)cc1 [Tolmetin Sodium],19.3 ± 1.1
12,Clc1cccc(Cl)c1NC1=NCCN1 [Clonidine HCl],11 ± 1.7
13,COc1nc(C)nc(Cl)c1NC1=NCCN1 [Moxonidine],10 ± 1.7
14,O=S(=O)(O)CCCS(=O)(=O)O [Eprodisate (disodium)],18
15,FC(F)(F)c1ccc(/C=C/c2nc(COc3ccc(CCCCn4ccnn4)cc3)co2)cc1 [Mubritinib (TAK 165)],15.7 ± 6.3
16,Cc1nc(C(=O)NCC(=O)O)c(O)c2ccc(Oc3ccccc3)cc12,23.7 ± 2.3
17,Nc1nc(=O)c2nc(CNc3ccc(C(=O)N[C@@H](CCC(=O)O)C(=O)O)cc3)cnc2[nH]1 [Folic acid],17
18,O=C1CCc2cc(OCCCCc3nnnn3C3CCCCC3)ccc2N1 [Cilostazol],10.3 ± 1.1
19,O=C1CCc2ccc(OCCCCN3CCN(c4cccc(Cl)c4Cl)CC3)cc2N1 [Aripiprazole],19.3 ± 6.3
20,Cn1nnc2c(C(N)=O)ncn2c1=O [Temozolomide],9.67 ± 1.1
21,Nc1c(CC(=O)O)cccc1C(=O)c1ccc(Br)cc1 [Bromfenac Sodium],13

row,SMILES,day of extracellular matrix detachment from plate
1,CC1(C)S[C@@H]2[C@H](NC(=O)[C@H](NC(=O)N3CCN(S(C)(=O)=O)C3=O)c3ccccc3)C(=O)N2[C@H]1C(=O)O [Mezlocillin Sodium],13
2,Cc1cccc(-c2nn3c(c2-c2ccnc4ccc(C(N)=O)cc24)CCC3)n1,29.5 ± 9.2
3,CCN(CCCc1ccccc1)CCCc1ccccc1 [Alverine Citrate],18
4,C=CCc1cc(OC)c(O)c(C(=O)NCCO)c1 [Alibendol],15.7 ± 6.3
5,Nc1ccc(/N=N/c2ccccc2)c(N)n1 [Phenazopyridine HCl],13
6,C[C@@H](NCCCc1cccc(C(F)(F)F)c1)c1cccc2ccccc12 [Cinacalcet HCl],12.3 ± 1.1
7,NS(=O)(=O)c1ccc(C(=O)O)cc1 [Carzenide],12.3 ± 2.3
8,CC[C@H](C)C(=O)O[C@H]1C[C@H](O)C=C2C=C[C@H](C)[C@H](CC[C@@H](O)C[C@@H](O)CC(=O)O)[C@H]21 [Pravastatin sodium],20 ± 1.7
9,O=C(NC(Cc1cc(=O)[nH]c2ccccc12)C(=O)O)c1ccc(Cl)cc1 (stereo not drawn) [Rebamipide],15.7 ± 6.3
10,CC1(C)[C@@H](OC(=O)CCC(=O)O)CC[C@]2(C)[C@H]3C(=O)C=C4[C@@H]5C[C@@](C)(C(=O)O)CC[C@]5(C)CC[C@@]4(C)[C@]3(C)CC[C@@H]12 [Carbenoxolone Sodium],13
11,CC[C@H](C)C[C@H](C)CCCCCCCCC(=O)N[C@H]1C[C@@H](O)[C@@H](NCCN)NC(=O)[C@@H]2[C@@H](O)CCN2C(=O)[C@H]([C@H](O)CCN)NC(=O)[C@H]([C@H](O)[C@@H](O)c2ccc(O)cc2)NC(=O)[C@@H]2C[C@@H](O)CN2C(=O)[C@H]([C@@H](C)O)NC1=O [Caspofungin Acetate],18
12,CC(CCc1ccc(O)cc1)NCC(O)c1ccc(O)cc1 (stereo not drawn) [Ractopamine HCl],13
13,N#CC[C@H](C1CCCC1)n1cc(-c2ncnc3[nH]ccc23)cn1,16
14,Cc1cn(-c2cc(NC(=O)c3ccc(C)c(Nc4nccc(-c5cccnc5)n4)c3)cc(C(F)(F)F)c2)cn1 [Nilotinib (AMN-107)],30.5 ± 6
15,O=c1oc2c(O)c(O)cc3c(=O)oc4c(O)c(O)cc1c4c23 [Ellagic acid],10.3 ± 1.1
16,CO/N=C(\C(=O)N[C@@H]1C(=O)N2C(C(=O)O)=C(CSc3nnnn3C)CS[C@H]12)c1csc(N)n1 [Cefmenoxime hydrochloride],18 ± 1.4
17,CCN1CCN(C(=O)N[C@@H](C(=O)N[C@@H]2C(=O)N3[C@@H]2SC(C)(C)[C@@H]3C(=O)O)c2ccccc2)C(=O)C1=O [Piperacillin Sodium],13
18,CCN1CCN(C(=O)N[C@@H](C(=O)N[C@@H]2C(=O)N3C(C(=O)O)=C(CSc4nnnn4C)CS[C@H]23)c2ccc(O)cc2)C(=O)C1=O [Cefoperazone],10.3 ± 1.1
19,NC(=O)[C@@H]1CSSCCC(=O)N[C@@H](CCCCN=C(N)N)C(=O)NCC(=O)N[C@@H](CC(=O)O)C(=O)N[C@@H](Cc2c[nH]c3ccccc23)C(=O)N2CCC[C@H]2C(=O)N1 [Eptifibatide Acetate],22
20,CC(C)[C@H]1C(=O)N[C@@H](CCCNC(=N)N)C(=O)NCC(=O)N[C@@H](CC(=O)O)C(=O)N[C@H](Cc2ccccc2)C(=O)N1C [Cilengitide],6
21,CCCCCCCCCC(=O)N[C@@H](Cc1c[nH]c2ccccc12)C(=O)N[C@H](CC(N)=O)C(=O)N[C@@H](CC(=O)O)C(=O)N[C@@H]1C(=O)NCC(=O)N[C@@H](CCCN)C(=O)N[C@@H](CC(=O)O)C(=O)N[C@H](C)C(=O)N[C@@H](CC(=O)O)C(=O)NCC(=O)N[C@H](CO)C(=O)N[C@@H]([C@H](C)CC(=O)O)C(=O)N[C@@H](CC(=O)c2ccccc2N)C(=O)O[C@@H]1C [Daptomycin],22
